For part of these data: Measured potencies and affinities stand elsewhere. Activity calls are given as the source filed them. How the calls were made is not given here.
Tests used:
[1] = Ebola virus entry assay, green fluorescence channel
[2] = Ebola virus entry assay, blue channel fluorescence
[3] = Ebola virus entry assay, ratio channel
[4] = Ebola virus entry assay, green channel fluorescence
[5] = Ebola virus entry assay, reporter ratio channel; Channel type: primary
[6] = Ebola virus entry assay, blue channel (ratio component)

Measured: efficacy
Wherever efficacy is given: 0% is about no effect.

O=C(O)C(=O)Nc1cccc(-c2nn[nH]n2)c1
inactive: [1] 14.4% | [2] | [3] | [4] | [5] | [6]

COC(=O)c1cc(S(N)(=O)=O)ccc1OC
inactive: [1] -31.2% | [2] | [3] | [4] | [5] | [6]

C[C@@H]1C[C@H]2[C@@H]3CCC4=CC(=O)C=C[C@]4(C)[C@@]3(F)[C@@H](O)C[C@]2(C)[C@H]1C(=O)CO
inactive: [1] 20.4% | [2] | [3] | [4] | [5] | [6]

CC(C)c1cc2c(cc1S(=O)(=O)O)[C@@]1(C)CCC[C@@](C)(C(=O)O)[C@@H]1CC2
inactive: [1] -15.6% | [2] | [3] | [4] | [5] | [6]

NC(=O)CC[C@@H](N)C(=O)O
inactive: [1] -11.5% | [2] | [3] | [4] | [5] | [6]

Cc1cccc(C)c1NC(=O)CN1CCCC1
inactive: [1] 18.6% | [2] | [3] | [4] | [5] | [6]

CCCOC(=O)c1ccc(N)cc1
inactive: [1] 7.92% | [2] | [3] | [4] | [5] | [6]

O=C(NCCCN1CCOCC1)c1ccc(Cl)cc1
inactive: [1] -12.2% | [2] | [3] | [4] | [5] | [6]

CCOc1c(N2CCOCC2)cnn(C)c1=O
inactive: [1] -16.1% | [2] | [3] | [4] | [5] | [6]

O=C(O)CNC(=O)c1ccccc1I
inactive: [1] -12.8% | [2] | [3] | [4] | [5] | [6]

O=c1[nH]c(=O)c2ccccc2o1
inactive: [1] 15% | [2] | [3] | [4] | [5] | [6]

O=C(O)[C@H](O)[C@@H](O)[C@H](O[C@@H]1O[C@H](CO)[C@H](O)[C@H](O)[C@H]1O)[C@H](O)CO
inactive: [1] 24.3% | [2] | [3] | [4] | [5] | [6]

Cc1cc(O)c(C)c(C)c1O
inactive: [1] -20.2% | [2] | [3] | [4] | [5] | [6]

O=C(O)c1ccc(OCCCOc2ccc(C(=O)O)cc2)cc1
inactive: [1] 11.3% | [2] | [3] | [4] | [5] | [6]

CCN(CC)CC(=O)Nc1c(C)cccc1C
inactive: [1] 11% | [2] | [3] | [4] | [5] | [6]

C=CCCCCCCCCC(=O)O
inactive: [1] -13.8% | [2] | [3] | [4] | [5] | [6]

O=C(O)c1ccc(OCCN2CCCCC2)cc1
inactive: [1] -23.5% | [2] | [3] | [4] | [5] | [6]

CNC1CCCN(c2c(F)cc3c(=O)c(C(=O)O)cn(C4CC4)c3c2OC)C1 (stereo not given)
inactive: [1] -29.7% | [2] | [3] | [4] | [5] | [6]

COC(=O)C1=C(C)NC(C)=C(C(=O)OC)C1c1ccccc1[N+](=O)[O-]
inactive: [1] 16.8% | [2] | [3] | [4] | [5] | [6]

N[C@@H](Cc1ccc(O)cc1)C(=O)O
inactive: [1] 37.7% | [2] | [3] | [4] | [5] | [6]

O=C1Nc2cc(Cl)ccc2Oc2ccccc21
inactive: [1] -23% | [2] | [3] | [4] | [5] | [6]

CCNC(=O)NCc1cccc(Cl)c1
inactive: [1] 7% | [2] | [3] | [4] | [5] | [6]

CCCCCOc1ccc(C2SC(=O)NC2=O)cc1OCC (stereo not given)
inactive: [1] 24.1% | [2] | [3] | [4] | [5] | [6]

Cc1[nH]c(C)c(Cl)c(=O)c1Cl
inactive: [1] 22.5% | [2] | [3] | [4] | [5] | [6]

Cc1ccc(C(C)OC(=O)C2(C)CCC(C(=O)O)C2(C)C)cc1 (stereo not given)
inactive: [1] 24.8% | [2] | [3] | [4] | [5] | [6]

NC(N)=NC(=O)c1nc(Cl)c(N)nc1N
inactive: [1] -17.5% | [2] | [3] | [4] | [5] | [6]

CN1CC(=O)N2[C@H](c3ccc4c(c3)OCO4)c3[nH]c4ccccc4c3C[C@@H]2C1=O
inactive: [1] 22.3% | [2] | [3] | [4] | [5] | [6]

NNc1nnc(NN)c2ccccc12
inactive: [1] -13% | [2] | [3] | [4] | [5] | [6]

CC1=CC(=O)c2ccccc2C1=O
inactive: [1] 12.6% | [2] | [3] | [4] | [5] | [6]

CC[N+](CC)(CC)CCOC(=O)C(C1CCCC1)C1CCCC1
inactive: [1] 39.4% | [2] | [3] | [4] | [5] | [6]

NCCNC(=O)c1ccc(Cl)cn1
inactive: [1] -25.1% | [2] | [3] | [4] | [5] | [6]

COc1ccnc2c1CCCCC2S(=O)c1nc2ccccc2[nH]1 (stereo not given)
inactive: [1] -22.9% | [2] | [3] | [4] | [5] | [6]

O=C(O)c1cn(C2CC2)c2cc(Cl)c(F)cc2c1=O
inactive: [1] 14.4% | [2] | [3] | [4] | [5] | [6]

O=C1c2cccc(O)c2C(=O)c2c(O)cccc21
inactive: [1] -10.2% | [2] | [3] | [4] | [5] | [6]

OCC(O)CS (stereo not given)
inactive: [1] -11.9% | [2] | [3] | [4] | [5] | [6]

COc1nc(C)nc(Cl)c1NC1=NCCN1
inactive: [1] -23.1% | [2] | [3] | [4] | [5] | [6]

O=C(O)CCC(=O)Nc1ccc(S(=O)(=O)Nc2nccs2)cc1
inactive: [1] -34.8% | [2] | [3] | [4] | [5] | [6]

CCn1cc(C(=O)O)c(=O)c2cc(F)c(N3CCN(C)CC3)cc21
inactive: [1] -16.7% | [2] | [3] | [4] | [5] | [6]

O=C1Nc2ccccc2C1(c1ccc(O)cc1)c1ccc(O)cc1
inactive: [1] -14% | [2] | [3] | [4] | [5] | [6]

O=C(O)CCc1nc(-c2ccccc2)c(-c2ccccc2)o1
inactive: [1] 18.2% | [2] | [3] | [4] | [5] | [6]

Brc1c(NC2=NCCN2)ccc2nccnc12
inactive: [1] -28.5% | [2] | [3] | [4] | [5] | [6]

C[C@]12CC[C@@H]3c4ccc(O)cc4CC[C@H]3[C@@H]1CC[C@@H]2OC(=O)CCC1CCCC1
inactive: [1] 23.9% | [2] | [3] | [4] | [5] | [6]

NNC(=O)CP(=O)(c1ccccc1)c1ccccc1
inactive: [1] 11.5% | [2] | [3] | [4] | [5] | [6]

Cc1cc(NC(=O)C2=C(O)c3ccccc3S(=O)(=O)N2C)no1
inactive: [1] -7.71% | [2] | [3] | [4] | [5] | [6]

CC(C)C(=O)Nc1cccc(C2CN3CCSC3=N2)c1 (stereo not given)
inactive: [1] -12.5% | [2] | [3] | [4] | [5] | [6]

Cc1sccc1Br
inactive: [1] -12.3% | [2] | [3] | [4] | [5] | [6]

CCOC(=O)n1ccn(C)c1=S
inactive: [1] -11.5% | [2] | [3] | [4] | [5] | [6]

NCCc1cnc[nH]1
inactive: [1] 13.4% | [2] | [3] | [4] | [5] | [6]

CCc1cccc2c(CCO)c[nH]c12
inactive: [1] -22.1% | [2] | [3] | [4] | [5] | [6]

Cc1ncc(CSSCc2cnc(C)c(O)c2CO)c(CO)c1O
inactive: [1] -36.5% | [2] | [3] | [4] | [5] | [6]

CCN(CC)C(=O)N1CCN(C)CC1
inactive: [1] -16.8% | [2] | [3] | [4] | [5] | [6]

Cc1cccc(C)c1NC(=O)C(C)N (stereo not given)
inactive: [1] -28.5% | [2] | [3] | [4] | [5] | [6]

O=C1CC2(CCCC2)CC(=O)N1CCNCC1COc2ccccc2O1 (stereo not given)
inactive: [1] 16.2% | [2] | [3] | [4] | [5] | [6]

N[C@@H](Cc1cc(I)c(O)c(I)c1)C(=O)O
inactive: [1] 29.5% | [2] | [3] | [4] | [5] | [6]

CC(=O)CCC(=O)O
inactive: [1] 10.9% | [2] | [3] | [4] | [5] | [6]

N[C@@H](Cc1c[nH]c2ccc(O)cc12)C(=O)O
inactive: [1] 27.4% | [2] | [3] | [4] | [5] | [6]

C[N+]1(CC2COC(c3ccccc3)(C3CCCCC3)O2)CCCCC1 (stereo not given)
inactive: [1] 48.1% | [2] | [3] | [4] | [5] | [6]

CCOC(=O)C(C)(C)Oc1ccc(Cl)cc1
inactive: [1] 22.6% | [2] | [3] | [4] | [5] | [6]

C/C=C(/C(=C/C)c1ccc(OC(C)=O)cc1)c1ccc(OC(C)=O)cc1
inactive: [1] 15.4% | [2] | [3] | [4] | [5] | [6]

CCN[C@@H]1C[C@H](N)[C@@H](OC2OC(CN)=CCC2N)[C@H](O)[C@H]1O[C@H]1OC[C@](C)(O)[C@H](NC)[C@H]1O (stereo not given in full)
inactive: [1] -8.89% | [2] | [3] | [4] | [5] | [6]
